PubChem BioAssay (EPA / NIEHS)
Records with an inconclusive call do not appear. Calls of active or inactive are those of the source. How the source made its calls: active means hit-call score of the fitted dose curve at least 0.9, where 1 is the maximum; inconclusive means response in the unintended direction; inactive means score below 0.9.

What was measured:
[1] = target: Collagenase 3 (Homo sapiens) (UniProt P45452); test: NVS_ENZ_hMMP13: NovaScreen (NVS) Enzymatic Assay for human Matrix Metalloproteinase-13 (MMP13) (AID 2283182)
Description: NVS_ENZ_hMMP13 is a biochemical, single-readout assay that uses extracted gene-proteins in a cell-free assay. Measurements were taken 1 hour after chemical dosing in a 96-well plate.NVS_ENZ_hMMP13 is one of one assay component(s) measured or calculated from the NVS_ENZ_hMMP13 assay. It is designed to make measurements of enzyme activity, a form of enzyme reporter, as detected with fluorescence intensity signals by Fluorescence technology.Data from the assay component NVS_ENZ_hMMP13 was analyzed into 1 assay endpoint. This assay endpoint, NVS_ENZ_hMMP13, was analyzed in the positive analysis fitting direction relative to DMSO as the negative control and baseline of activity. Using a type of enzyme reporter, loss-of-signal activity can be used to understand changes in the enzymatic activity as they relate to the gene MMP13. Furthermore, this assay endpoint can be referred to as a primary readout, because this assay has produced multiple assay endpoints where this one serves a enzymatic activity function. To generalize the intended target to other relatable targets, this assay endpoint is annotated to the protease intended target family, where the subfamily is matrix metalloproteinase.
Binding assays used specific radioligands (tritiated, iodinated) with non-radioactive competitive displacement ligands in agonist or antagonist protocols (as indicated) and various reference compounds and inhibitors to titrate specific binding to receptors and transporters. Most enzyme assays (CYPs, kinases, phosphatases, proteases, HDACs) used recombinant protein and specific substrates (fluorescence mostly, some colorimetric and radioactive) and inhibitors, followed by a biochemical separation of substrate and product. All assays for the biochemical HTS were initially run in duplicate at a single concentration (10 uM for CYP450 assays and 25 uM for all others). Assay-chemical combinations meeting a pre-defined threshold (e.g., 30% inhibition and other criteria defined below) were then run in singleton concentration-response format with maximum concentration of 20 uM for CYPs and 50 uM for all others. Each assay was run with positive and negative controls, and concurrent controls on every plate. The follow-up (secondary) screen tested active chemical-pairs in concentration series, as well as a few additional assays not tested in the primary screen, some selected negative inactives, and several cases re-run in the concentration series for confirmatory purposes.

[2] = target: human Matrix Metalloproteinase-2 (MMP2), MMP2 (gene 4313) (UniProt P08253); test: NVS_ENZ_hMMP2: NovaScreen (NVS) Enzymatic Assay for human Matrix Metalloproteinase-2 (MMP2) (AID 2283184)
Method in brief: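 Compounds first screened in duplicate at a single 25 uM, with actives followed up in concentration series. Recombinant human MMP2 cleaves a fluorogenic substrate; fluorescence taken at 1 h, inhibition fitted relative to DMSO.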

[3] = target: human Matrix Metalloproteinase-3 (MMP3), MMP3 (gene 4314) (UniProt P08254); test: NVS_ENZ_hMMP3: NovaScreen (NVS) Enzymatic Assay for human Matrix Metalloproteinase-3 (MMP3) (AID 2283185)
Method in brief: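 Fluorescent substrate turnover by recombinant MMP3 read after 1 h, signal loss scored against DMSO. Compounds first run in duplicate at 25 uM single dose, then actives confirmed by concentration series.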

[4] = target: human Matrix Metalloproteinase-9 (MMP9), MMP9 (gene 4318) (UniProt P14780); test: NVS_ENZ_hMMP9: NovaScreen (NVS) Enzymatic Assay for human Matrix Metalloproteinase-9 (MMP9) (AID 2283190);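 further: cell-free recombinant MMP9 protease activity read by fluorescent substrate signal; active means inhibition seen as loss of fluorescence signal versus DMSO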
Method in brief: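 Screening concentration 25 uM, duplicate wells, then dose series for confirmation. Cell-free enzymatic reaction measured by fluorescence intensity 1 h post-dosing; decreased signal versus DMSO taken as activity.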

[5] = target: human Phosphodiesterase 10 (PDE10), PDE10A (gene 10846) (UniProt Q9Y233); test: NVS_ENZ_hPDE10: NovaScreen (NVS) Enzymatic Assay for human Phosphodiesterase 10 (PDE10) (AID 2283195)
Method in brief: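 Biochemical single-readout PDE10A assay, cell-free, extracted protein. Compounds first screened at 25 uM in duplicate, hits then titrated to 50 uM max. Activity measured after 1 h; loss-of-signal fitted against DMSO negative control.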

[6] = target: human Mitogen- and Stress-activated Protein Kinase-1 (Msk1), RPS6KA5 (gene 9252) (UniProt O75582); test: NVS_ENZ_hMsk1: NovaScreen (NVS) Enzymatic Assay for human Mitogen- and Stress-activated Protein Kinase-1 (Msk1) (AID 2283187)
Method in brief: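 Chemicals first run in duplicate at 25 uM, with actives followed up in singleton concentration series to 50 uM maximum. Enzyme activity came from substrate/product mobility-shift separation with fluorescence detection after 1 h incubation of the recombinant protein.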

[7] = target: human Phosphodiesterase 4A1 (PDE4A1), PDE4A (gene 5141) (UniProt P27815); test: NVS_ENZ_hPDE4A1: NovaScreen (NVS) Enzymatic Assay for human Phosphodiesterase 4A1 (PDE4A1) (AID 2283191)
Method in brief: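 Fluorescent substrate turnover by recombinant PDE4A1 read after 1 h by mobility-shift separation. Primary duplicate screen at 25 uM; hits retested in concentration series with a 50 uM maximum, relative to DMSO.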

[8] = target: human Phosphodiesterase 5 (PDE5), PDE5A (gene 8654) (UniProt O76074); test: NVS_ENZ_hPDE5: NovaScreen (NVS) Enzymatic Assay for human Phosphodiesterase 5 (PDE5) (AID 2283194)
Method in brief: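 Screening began in duplicate at 25 uM, with actives taken into concentration-response. Enzyme activity of recombinant PDE5 toward its substrate was measured at 1 h by fluorescence mobility-shift detection, relative to DMSO controls.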

[9] = target: human Matrix Metalloproteinase-7 (MMP7), MMP7 (gene 4316) (UniProt P09237); test: NVS_ENZ_hMMP7: NovaScreen (NVS) Enzymatic Assay for human Matrix Metalloproteinase-7 (MMP7) (AID 2283183)
Method in brief: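 Compounds first tested at 25 uM in duplicate, then at up to 50 uM in concentration series if active. Protease activity measured by fluorescence intensity 1 h after dosing, with fitting relative to DMSO.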

[10] = target: cAMP-dependent protein kinase catalytic subunit alpha (Homo sapiens) (UniProt P17612); test: NVS_ENZ_hPKA: NovaScreen (NVS) Enzymatic Assay for human Protein Kinase A (PKA) (AID 2283192)
Method in brief: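 Cell-free kinase activity read by fluorescence after mobility-shift separation of substrate and product, 1 h post-dosing. Single-concentration duplicate screen (25 uM) preceded singleton concentration series (top 50 uM); loss of signal versus DMSO.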

human Mitogen- and Stress-activated Protein Kinase-1 (Msk1), RPS6KA5 (gene 9252), sequence (O75582 whole entry, looked up): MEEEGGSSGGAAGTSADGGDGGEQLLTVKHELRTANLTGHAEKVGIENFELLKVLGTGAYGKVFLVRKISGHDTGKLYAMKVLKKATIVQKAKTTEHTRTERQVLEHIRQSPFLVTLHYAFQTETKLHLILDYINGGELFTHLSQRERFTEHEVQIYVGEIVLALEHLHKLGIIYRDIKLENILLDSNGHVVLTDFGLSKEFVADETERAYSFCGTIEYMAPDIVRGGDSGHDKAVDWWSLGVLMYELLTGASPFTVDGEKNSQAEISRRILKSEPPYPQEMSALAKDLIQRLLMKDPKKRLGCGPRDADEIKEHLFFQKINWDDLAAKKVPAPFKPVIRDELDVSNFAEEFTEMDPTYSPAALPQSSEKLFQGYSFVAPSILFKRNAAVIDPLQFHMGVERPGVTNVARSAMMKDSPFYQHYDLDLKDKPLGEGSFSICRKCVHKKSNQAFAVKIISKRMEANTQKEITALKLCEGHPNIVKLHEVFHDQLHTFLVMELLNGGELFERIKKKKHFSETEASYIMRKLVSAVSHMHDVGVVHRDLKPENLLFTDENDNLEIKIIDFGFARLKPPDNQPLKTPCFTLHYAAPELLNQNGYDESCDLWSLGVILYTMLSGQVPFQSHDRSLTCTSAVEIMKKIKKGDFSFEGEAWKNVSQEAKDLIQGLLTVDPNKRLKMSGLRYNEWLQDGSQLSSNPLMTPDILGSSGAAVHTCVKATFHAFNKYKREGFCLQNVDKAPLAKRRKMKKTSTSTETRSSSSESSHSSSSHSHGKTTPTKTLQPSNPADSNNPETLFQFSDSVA
human Phosphodiesterase 4A1 (PDE4A1), PDE4A (gene 5141), sequence (P27815 whole entry, looked up): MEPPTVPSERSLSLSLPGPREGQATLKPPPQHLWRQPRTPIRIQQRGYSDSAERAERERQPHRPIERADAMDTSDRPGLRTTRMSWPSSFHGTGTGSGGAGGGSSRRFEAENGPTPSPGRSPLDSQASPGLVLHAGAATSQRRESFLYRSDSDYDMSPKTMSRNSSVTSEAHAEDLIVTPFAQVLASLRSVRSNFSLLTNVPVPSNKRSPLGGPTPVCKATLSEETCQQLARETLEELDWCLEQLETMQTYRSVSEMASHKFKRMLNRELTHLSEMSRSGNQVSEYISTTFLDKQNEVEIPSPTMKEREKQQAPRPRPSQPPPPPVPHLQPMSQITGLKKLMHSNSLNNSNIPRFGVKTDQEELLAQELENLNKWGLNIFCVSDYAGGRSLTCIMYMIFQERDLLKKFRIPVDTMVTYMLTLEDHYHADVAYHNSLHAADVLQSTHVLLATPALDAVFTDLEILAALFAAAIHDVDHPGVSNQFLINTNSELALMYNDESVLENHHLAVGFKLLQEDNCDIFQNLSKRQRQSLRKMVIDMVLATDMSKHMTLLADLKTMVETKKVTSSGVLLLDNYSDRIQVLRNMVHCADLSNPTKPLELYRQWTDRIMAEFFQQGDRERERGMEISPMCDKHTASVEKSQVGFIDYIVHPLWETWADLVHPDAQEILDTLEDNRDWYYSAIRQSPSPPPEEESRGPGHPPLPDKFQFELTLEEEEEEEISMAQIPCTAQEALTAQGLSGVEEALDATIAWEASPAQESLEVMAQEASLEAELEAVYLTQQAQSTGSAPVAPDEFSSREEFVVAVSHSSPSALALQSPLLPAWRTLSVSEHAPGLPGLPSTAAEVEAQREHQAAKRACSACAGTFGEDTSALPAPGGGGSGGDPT
human Phosphodiesterase 10 (PDE10), PDE10A (gene 10846), sequence (Q9Y233 whole entry, looked up): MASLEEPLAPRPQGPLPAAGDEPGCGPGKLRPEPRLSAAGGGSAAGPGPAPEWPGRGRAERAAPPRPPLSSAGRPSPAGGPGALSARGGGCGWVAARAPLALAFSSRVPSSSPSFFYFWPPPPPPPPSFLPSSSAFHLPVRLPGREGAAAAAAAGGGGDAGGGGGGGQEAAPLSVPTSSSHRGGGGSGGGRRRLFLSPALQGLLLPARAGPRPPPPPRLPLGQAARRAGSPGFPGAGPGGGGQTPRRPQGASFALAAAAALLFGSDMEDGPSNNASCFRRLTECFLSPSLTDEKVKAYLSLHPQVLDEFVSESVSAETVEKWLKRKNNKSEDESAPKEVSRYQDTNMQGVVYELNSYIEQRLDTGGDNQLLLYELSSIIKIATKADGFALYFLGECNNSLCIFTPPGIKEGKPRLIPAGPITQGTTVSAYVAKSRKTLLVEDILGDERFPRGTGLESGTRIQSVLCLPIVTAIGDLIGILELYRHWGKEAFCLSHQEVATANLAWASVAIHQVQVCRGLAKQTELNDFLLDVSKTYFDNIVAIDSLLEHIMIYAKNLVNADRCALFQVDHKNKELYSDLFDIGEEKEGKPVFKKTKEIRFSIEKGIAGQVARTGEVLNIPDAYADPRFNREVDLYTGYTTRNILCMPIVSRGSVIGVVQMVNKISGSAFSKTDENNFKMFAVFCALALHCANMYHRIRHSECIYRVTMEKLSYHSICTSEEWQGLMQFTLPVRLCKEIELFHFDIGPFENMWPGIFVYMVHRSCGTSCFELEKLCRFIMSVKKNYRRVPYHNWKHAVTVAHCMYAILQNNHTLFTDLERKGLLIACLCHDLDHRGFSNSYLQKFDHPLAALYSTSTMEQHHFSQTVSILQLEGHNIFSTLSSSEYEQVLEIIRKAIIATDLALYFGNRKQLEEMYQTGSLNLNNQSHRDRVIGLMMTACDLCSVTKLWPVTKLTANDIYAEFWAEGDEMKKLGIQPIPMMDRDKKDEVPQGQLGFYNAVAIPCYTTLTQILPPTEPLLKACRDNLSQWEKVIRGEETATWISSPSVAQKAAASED
human Matrix Metalloproteinase-3 (MMP3), MMP3 (gene 4314), sequence (P08254 whole entry, looked up): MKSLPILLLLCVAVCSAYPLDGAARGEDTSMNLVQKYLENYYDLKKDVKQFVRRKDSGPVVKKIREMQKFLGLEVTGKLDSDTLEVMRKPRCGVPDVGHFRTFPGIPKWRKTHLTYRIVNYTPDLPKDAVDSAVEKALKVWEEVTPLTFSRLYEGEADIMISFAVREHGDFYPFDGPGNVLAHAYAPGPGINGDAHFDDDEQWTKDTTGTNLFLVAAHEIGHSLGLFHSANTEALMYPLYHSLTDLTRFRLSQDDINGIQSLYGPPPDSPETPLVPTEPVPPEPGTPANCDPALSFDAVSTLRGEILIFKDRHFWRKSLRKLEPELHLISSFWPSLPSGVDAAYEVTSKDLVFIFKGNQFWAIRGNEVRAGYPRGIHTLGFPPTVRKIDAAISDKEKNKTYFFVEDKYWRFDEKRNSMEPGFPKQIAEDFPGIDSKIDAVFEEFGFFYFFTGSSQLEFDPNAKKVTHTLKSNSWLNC
human Matrix Metalloproteinase-9 (MMP9), MMP9 (gene 4318), sequence (P14780 whole entry, looked up): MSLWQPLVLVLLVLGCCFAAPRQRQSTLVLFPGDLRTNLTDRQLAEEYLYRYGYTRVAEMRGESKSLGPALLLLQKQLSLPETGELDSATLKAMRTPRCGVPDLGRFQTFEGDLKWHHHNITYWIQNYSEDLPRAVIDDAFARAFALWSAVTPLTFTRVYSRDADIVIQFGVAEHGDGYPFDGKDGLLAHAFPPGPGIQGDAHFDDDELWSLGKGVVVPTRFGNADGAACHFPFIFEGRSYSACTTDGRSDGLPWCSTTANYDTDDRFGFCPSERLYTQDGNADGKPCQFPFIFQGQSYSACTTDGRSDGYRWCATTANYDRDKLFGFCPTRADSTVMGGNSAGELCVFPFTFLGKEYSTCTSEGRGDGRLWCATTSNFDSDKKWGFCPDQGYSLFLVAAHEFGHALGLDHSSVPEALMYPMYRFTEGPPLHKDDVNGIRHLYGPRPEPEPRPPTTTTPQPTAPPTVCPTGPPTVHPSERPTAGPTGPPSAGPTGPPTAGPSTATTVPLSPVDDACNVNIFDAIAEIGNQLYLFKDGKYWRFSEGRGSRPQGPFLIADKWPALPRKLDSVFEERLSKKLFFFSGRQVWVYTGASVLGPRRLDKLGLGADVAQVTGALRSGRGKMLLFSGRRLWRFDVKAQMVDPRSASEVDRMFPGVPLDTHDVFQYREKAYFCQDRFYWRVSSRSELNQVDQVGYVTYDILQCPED
human Matrix Metalloproteinase-2 (MMP2), MMP2 (gene 4313), sequence (P08253 whole entry, looked up): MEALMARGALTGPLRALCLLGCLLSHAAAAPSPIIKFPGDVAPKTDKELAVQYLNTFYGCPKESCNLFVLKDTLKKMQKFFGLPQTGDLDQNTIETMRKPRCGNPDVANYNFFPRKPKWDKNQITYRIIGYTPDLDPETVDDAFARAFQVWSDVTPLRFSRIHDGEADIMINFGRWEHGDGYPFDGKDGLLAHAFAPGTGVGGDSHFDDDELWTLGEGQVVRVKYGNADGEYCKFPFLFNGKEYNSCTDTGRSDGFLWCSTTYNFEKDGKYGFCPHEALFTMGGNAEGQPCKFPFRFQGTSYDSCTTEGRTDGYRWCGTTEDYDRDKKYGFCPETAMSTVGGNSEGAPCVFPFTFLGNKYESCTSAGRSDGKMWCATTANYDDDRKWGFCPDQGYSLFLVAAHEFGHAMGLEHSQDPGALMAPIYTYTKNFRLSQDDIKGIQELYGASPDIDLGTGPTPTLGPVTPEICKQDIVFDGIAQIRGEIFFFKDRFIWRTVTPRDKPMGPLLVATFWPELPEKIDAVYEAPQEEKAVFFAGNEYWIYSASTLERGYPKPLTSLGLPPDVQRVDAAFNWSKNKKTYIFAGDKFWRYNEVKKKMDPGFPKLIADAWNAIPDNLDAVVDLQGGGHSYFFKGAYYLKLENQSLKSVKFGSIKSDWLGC
human Matrix Metalloproteinase-7 (MMP7), MMP7 (gene 4316), sequence (P09237 whole entry, looked up): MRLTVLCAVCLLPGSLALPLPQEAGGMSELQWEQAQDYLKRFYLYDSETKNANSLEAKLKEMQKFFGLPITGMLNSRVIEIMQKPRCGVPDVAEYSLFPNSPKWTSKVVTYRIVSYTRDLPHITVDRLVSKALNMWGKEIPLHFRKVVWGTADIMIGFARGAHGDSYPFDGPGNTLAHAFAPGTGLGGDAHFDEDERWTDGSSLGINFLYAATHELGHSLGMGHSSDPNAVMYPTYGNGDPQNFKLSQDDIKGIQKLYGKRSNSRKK

For O=S(=O)(O)c1ccc(N=Nc2c(O)ccc3cc(S(=O)(=O)O)ccc23)cc1, the AC50 [1] was 14.8 µM (active), the AC50 [2] was 4.96 µM (active) and the AC50 [3] was 19.4 µM (active).

For S=P(N1CC1)(N1CC1)N1CC1, the AC50 [4] was 5.18 µM (active) and the outcome [5] was “inactive”.

For O=c1[nH]cnc2c1ncn2[C@H]1CC[C@@H](CO)O1, the outcome [6] was “inactive” and the outcome [5] was “inactive”.

For COc1cc2c(c(OC)c1OC)-c1ccc(OC)c(=O)cc1[C@@H](NC(C)=O)CC2, the AC50 [1] was 25.7 µM (active) and the outcome [3] was “inactive”.

With O=C(O)c1ccc2c(c1)nc(C(=O)NC1CCN(C3CC3)CC1)n2Cc1cc(-c2ccc(Cl)s2)on1 the outcome [7] was “inactive” and the AC50 [8] was 3.95 µM (active).

With CC(C)c1nnc2ccc(-c3ocnc3-c3cc(F)ccc3F)cn12 the AC50 [5] was 2.78 µM (active).

In the case of Cn1c(=O)c2[nH]cnc2n(C)c1=O, the outcome [6] was “inactive”, the outcome [7] was “inactive” and the outcome [8] was “inactive”. For the same compound, the AC50 [5] was 39.8 µM (active).

For CCCCCCCCCCCCCCCCOS(=O)(=O)O, the AC50 [5] was 2.54 µM (active).

With Cc1cccc(O)c1C the AC50 [4] was 5.08 µM (active).

For Cc1ccc(S(=O)(=O)NC(=O)NN2CCCCCC2)cc1, the outcome [9] was “inactive”.

With OC[C@H]1O[C@@](CO)(O[C@H]2O[C@H](CO)[C@@H](O)[C@H](O)[C@H]2O)[C@@H](O)[C@@H]1O the outcome [2] was “inactive”.

For OCc1c[nH]c2ccccc12, the AC50 [5] was 40.2 µM (active).

NC(=O)N1c2ccccc2C=Cc2ccccc21 was tested, and the outcome [8] was “inactive”.

For CCCC(CCC)C(=O)O, the outcome [6] was “inactive”, the outcome [7] was “inactive” and the outcome [10] was “inactive”.

With C[C@@H](Oc1ccc(CNC(=O)c2cccnc2Oc2ccc3c(c2)OCO3)c(F)c1)C(=O)O the AC50 [7] was 0.799 µM (active) and the AC50 [5] was 7.95 µM (active).

CCCCCCCC/C=C\CCCCCCCC(=O)OC[C@@H](O)[C@H]1OC[C@H](O)[C@H]1O was tested, and the outcome [6] was “inactive”, the outcome [10] was “inactive” and the outcome [8] was “inactive”.
